Results from publication PMC7862700, “An all-to-all approach to the identification of sequence-specific readers for epigenetic DNA modifications on cytosine”.

The sequences below were run against T1, ELK1 (Homo sapiens, UniProt P19419 1-428) (assay: DAPPL (digital affinity profiling via proximity ligation, sequencing); 10 mM Tris-HCl pH 7.5, 50 mM NaCl, 1 mM DTT, 4% glycerol, room temperature, 30 min; GST-TFs on glutathione beads, 16-mer random dsDNA library, 0.1% formaldehyde crosslink after washing; high values mean tight binding). Settings: protein: recombinant; tags: N-terminal GST; dsDNA, one strand shown.
T1 sequence: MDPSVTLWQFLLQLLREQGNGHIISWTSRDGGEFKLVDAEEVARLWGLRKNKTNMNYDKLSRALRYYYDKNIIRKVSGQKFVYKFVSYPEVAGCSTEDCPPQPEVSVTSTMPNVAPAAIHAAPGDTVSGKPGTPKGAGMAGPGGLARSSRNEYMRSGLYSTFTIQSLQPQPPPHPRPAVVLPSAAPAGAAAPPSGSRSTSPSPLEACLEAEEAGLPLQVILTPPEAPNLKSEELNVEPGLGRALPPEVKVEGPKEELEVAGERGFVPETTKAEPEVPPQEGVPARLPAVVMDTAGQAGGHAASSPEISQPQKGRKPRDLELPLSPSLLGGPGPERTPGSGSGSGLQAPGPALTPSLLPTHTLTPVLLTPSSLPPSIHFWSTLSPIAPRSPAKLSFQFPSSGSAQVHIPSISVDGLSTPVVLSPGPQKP
Outline: (§1)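 Beads coated with glutathione captured GST-fused human transcription factors that had been expressed in yeast, and the factors were then given DNA barcodes and pooled with a tag-only sample. The pools were incubated with 200 nmole of a random double-stranded 16-mer DNA library in Tris/NaCl/DTT/glycerol buffer for 30 min at room temperature, washed, crosslinked with 0.1% formaldehyde and proximity-ligated with BsaI/T4 ligase at 37 °C for 1 h. PCR amplification and Illumina NextSeq500 sequencing came last. Binding signal is each hexamer's read frequency for a factor divided by its frequency for the tag-only sample.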
For CAAAAT, the binding signal was 1.11 fold enrichment (6-mer frequency, TF over GST control).
For TTAGCT, the binding signal was 1.21 fold enrichment (6-mer frequency, TF over GST control).
In the case of TAACCT, the binding signal is reported as 1.32 fold enrichment (6-mer frequency, TF over GST control).
With AACATA the binding signal was 1.26 fold enrichment (6-mer frequency, TF over GST control).
With TACCTA the binding signal was 1.26 fold enrichment (6-mer frequency, TF over GST control).
ACTCAA was tested, and the binding signal was 1.23 fold enrichment (6-mer frequency, TF over GST control).
With AAAAAT the binding signal was 1.24 fold enrichment (6-mer frequency, TF over GST control).
With CCAATT the binding signal was 1.24 fold enrichment (6-mer frequency, TF over GST control).
In the case of CCGATT, the binding signal is reported as 1.35 fold enrichment (6-mer frequency, TF over GST control).
With ACCTCT the binding signal was 1.37 fold enrichment (6-mer frequency, TF over GST control).
In the case of AGCTCT, the binding signal is reported as 1.25 fold enrichment (6-mer frequency, TF over GST control).
For TGTATG, the binding signal was 1.16 fold enrichment (6-mer frequency, TF over GST control).
CAATCC was tested, and the binding signal was 1.19 fold enrichment (6-mer frequency, TF over GST control).
With AAGTAC the binding signal was 1.74 fold enrichment (6-mer frequency, TF over GST control).
With TCAACC the binding signal was 1.24 fold enrichment (6-mer frequency, TF over GST control).
With GATGAC the binding signal was 1.51 fold enrichment (6-mer frequency, TF over GST control).
With ATTCGT the binding signal was 1.24 fold enrichment (6-mer frequency, TF over GST control).
With ATGGCC the binding signal was 1.42 fold enrichment (6-mer frequency, TF over GST control).
For GAAAAT, the binding signal was 1.07 fold enrichment (6-mer frequency, TF over GST control).
For TTACAC, the binding signal was 1.26 fold enrichment (6-mer frequency, TF over GST control).

These sequences were tested against T2, GABPA (Homo sapiens, UniProt Q06546 1-454) in the same assay as above. Settings: protein: recombinant; tags: N-terminal GST; dsDNA, one strand shown.
T2 sequence: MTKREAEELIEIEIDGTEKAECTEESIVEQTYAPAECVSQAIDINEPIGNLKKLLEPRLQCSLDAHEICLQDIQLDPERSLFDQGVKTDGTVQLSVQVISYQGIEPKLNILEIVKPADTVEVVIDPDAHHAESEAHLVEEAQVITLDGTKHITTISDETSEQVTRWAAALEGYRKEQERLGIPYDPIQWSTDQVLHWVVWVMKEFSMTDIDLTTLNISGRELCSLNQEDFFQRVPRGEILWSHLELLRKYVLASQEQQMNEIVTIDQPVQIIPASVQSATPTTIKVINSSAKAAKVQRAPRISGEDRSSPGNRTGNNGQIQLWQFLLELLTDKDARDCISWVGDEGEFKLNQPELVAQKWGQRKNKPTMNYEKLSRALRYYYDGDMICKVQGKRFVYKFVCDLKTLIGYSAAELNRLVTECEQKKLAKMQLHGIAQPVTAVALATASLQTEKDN
Outline: as §1
GTCTCG was tested, and the binding signal was 1.3 fold enrichment (6-mer frequency, TF over GST control).
With CGTATA the binding signal was 1.17 fold enrichment (6-mer frequency, TF over GST control).
For GAATGT, the binding signal was 1.12 fold enrichment (6-mer frequency, TF over GST control).
For TCAAAC, the binding signal was 1.26 fold enrichment (6-mer frequency, TF over GST control).
For TTACGG, the binding signal was 1.22 fold enrichment (6-mer frequency, TF over GST control).
In the case of CTCACG, the binding signal is reported as 1.33 fold enrichment (6-mer frequency, TF over GST control).
TCCTAT was tested, and the binding signal was 1.58 fold enrichment (6-mer frequency, TF over GST control).
With ATGCTC the binding signal was 1.36 fold enrichment (6-mer frequency, TF over GST control).
With TCCGAA the binding signal was 1.37 fold enrichment (6-mer frequency, TF over GST control).
For ATTTGA, the binding signal was 1.26 fold enrichment (6-mer frequency, TF over GST control).
With CTGCAT the binding signal was 1.41 fold enrichment (6-mer frequency, TF over GST control).
In the case of ACGTAT, the binding signal is reported as 1.21 fold enrichment (6-mer frequency, TF over GST control).
For GGCTCT, the binding signal was 1.23 fold enrichment (6-mer frequency, TF over GST control).
GCCTAA was tested, and the binding signal was 1.14 fold enrichment (6-mer frequency, TF over GST control).
For CGATTG, the binding signal was 1.24 fold enrichment (6-mer frequency, TF over GST control).
TTACAT was tested, and the binding signal was 1.38 fold enrichment (6-mer frequency, TF over GST control).
For TAAATT, the binding signal was 1.2 fold enrichment (6-mer frequency, TF over GST control).
For CCCTCG, the binding signal was 1.38 fold enrichment (6-mer frequency, TF over GST control).
For TGCGCT, the binding signal was 1.13 fold enrichment (6-mer frequency, TF over GST control).
With CAAAAT the binding signal was 1.2 fold enrichment (6-mer frequency, TF over GST control).
With TTAGCT the binding signal was 1.23 fold enrichment (6-mer frequency, TF over GST control).
In the case of TAACCT, the binding signal is reported as 1.35 fold enrichment (6-mer frequency, TF over GST control).
With AACATA the binding signal was 1.29 fold enrichment (6-mer frequency, TF over GST control).
In the case of TACCTA, the binding signal is reported as 1.24 fold enrichment (6-mer frequency, TF over GST control).
With ACTCAA the binding signal was 1.22 fold enrichment (6-mer frequency, TF over GST control).
For AAAAAT, the binding signal was 1.31 fold enrichment (6-mer frequency, TF over GST control).
CCAATT was tested, and the binding signal was 1.25 fold enrichment (6-mer frequency, TF over GST control).
CCGATT was tested, and the binding signal was 1.32 fold enrichment (6-mer frequency, TF over GST control).
For ACCTCT, the binding signal was 1.41 fold enrichment (6-mer frequency, TF over GST control).
AGCTCT was tested, and the binding signal was 1.17 fold enrichment (6-mer frequency, TF over GST control).
With TGTATG the binding signal was 1.25 fold enrichment (6-mer frequency, TF over GST control).
In the case of CAATCC, the binding signal is reported as 1.26 fold enrichment (6-mer frequency, TF over GST control).
In the case of AAGTAC, the binding signal is reported as 1.44 fold enrichment (6-mer frequency, TF over GST control).
TCAACC was tested, and the binding signal was 1.22 fold enrichment (6-mer frequency, TF over GST control).
For GATGAC, the binding signal was 1.62 fold enrichment (6-mer frequency, TF over GST control).
ATTCGT was tested, and the binding signal was 1.05 fold enrichment (6-mer frequency, TF over GST control).
In the case of ATGGCC, the binding signal is reported as 1.45 fold enrichment (6-mer frequency, TF over GST control).
For GAAAAT, the binding signal was 1.16 fold enrichment (6-mer frequency, TF over GST control).
With TTACAC the binding signal was 1.18 fold enrichment (6-mer frequency, TF over GST control).
